Among the data in the OligoGym collection are sensor-assay potency score (higher = more potent) values, retold here.
Note: reference of the scale not given here.

The first assay concerns the target CDCA8. Put plainly: pooled miR-30 sensor sort-seq; sequence = guide strand. The settings on record: shRNA.
TATCTGAGCCTAAACCTCCCGG: the sensor-assay potency score (higher = more potent) was -0.819. On to TATCATTTCATCTACCTGTATT, for which the sensor-assay potency score (higher = more potent) was -1.16.

Turning to TTTGCTGTCAGCAAGAGGGCTG, the sensor-assay potency score (higher = more potent) is -0.00778.

In turn, TTACCTTTCGTGTTTTGGCAGA showed a sensor-assay potency score (higher = more potent) of -0.552. For TTGGTCTTCAGTAAACAGGGAT, the sensor-assay potency score (higher = more potent) was -0.3.

As to TTCACGGTCGAAGTCTTTCAGA, the sensor-assay potency score (higher = more potent) was -1.11. Still for that read-out and setting: the result for TTCATCTACCTGTATTACCTTT reads -0.507; that for TTCGTATTTCCACTTCACGGTC, -0.813. Regarding TTGCTTGATTCGTATTTCCACT, the sensor-assay potency score (higher = more potent) is -0.831. Still for that read-out and setting: under TAAACATAAAACACTGCTCCAC stands -0.305.

For TCTACCTGTATTACCTTTCGTG, the sensor-assay potency score (higher = more potent) is -0.22.

For a further assay, the target named is CDH19. Described as above. The settings on record: shRNA.
In turn, TTTTCCAGAATGAATTTCCTGA displayed a sensor-assay potency score (higher = more potent) of -0.246. As for TTTCTCAGGAAATAGAATCTGT, the sensor-assay potency score (higher = more potent) was 0.0652. Consider TTCATTGTCATTGATATCCGAA, for which the sensor-assay potency score (higher = more potent) is 0.271. In turn, ATCAGTATTAGCTTCTTCGAGC yielded a sensor-assay potency score (higher = more potent) of -1.26. Take TTATCTATGATTGTAAAACTTG: the sensor-assay potency score (higher = more potent) was -0.902. In turn, TTAATTAATACACTTGTTGTTC returned a sensor-assay potency score (higher = more potent) of -0.144. In turn, TAGTCTGAATTACCTGACCAGA showed a sensor-assay potency score (higher = more potent) of -1.28. In the case of TTGATATTGAACACTTTGCTCC, the sensor-assay potency score (higher = more potent) was -0.145. With TATTGGAATATATTCTCTCTGA, the sensor-assay potency score (higher = more potent) is -0.596.
